Active and inactive are the calls of the source. Unless noted, how the calls were made is not given here.

Experiment [1] in a line: compounds binding Alexa647 anti-His antibody – biochemical, small-molecule microarray, 635 nm fluorescence, artefact control for SMM control protein annotation, primary screen (AID 1128).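 Further: score merges feature fluorescence with signal-to-noise for each printed compound spot.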 Particulars: higher = more signal.
The subject of experiment [2] is Human papillomavirus type 1a E7 protein (residues 1-88). Kind of experiment: HPV1a E7 small-molecule binders, primary screen, biochemical, small-molecule microarray, residues 1-88, 635 nm (AID 1129). Conditions: small-molecule microarray binding, fluorescence 635 nm; higher = more signal.
In experiment [3] the target is Focal adhesion kinase 1 (Homo sapiens) (UniProt Q05397). Kind of experiment: PTK2 protein binding on printed compound slides – biochemical, small-molecule microarray, 635/667 nm fluorescence, BSA, DTT, primary screen (AID 1130).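 Further: composite of spot emission at 667 nm and signal to noise over triplicate slides.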 Conditions: 635 nm fluorescence, higher = more signal.
The subject of experiment [4] is Fibrinogen (Alexa647-labelled). In words: Alexa647-fibrinogen binding to printed small molecules – biochemical, small-molecule microarray, 635/667 nm fluorescence, artefact control for SMM control-protein annotation, profiling panel (AID 1131).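 Further: z-score merges 667 nm fluorescence with per-spot signal-to-noise over triplicate slides.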 Conditions: fibrinogen-A647 binding fluorescence, higher = more signal.
Experiment [5] concerns the target Follistatin (Homo sapiens) (UniProt P19883). Kind of experiment: FST protein binding to printed compounds – biochemical, small-molecule microarray, 635/667 nm fluorescence, primary screen (AID 1132). Conditions: 635 nm fluorescence, higher = more signal.
Experiment [6] concerns the target Fibroblast growth factor 2 (Homo sapiens) (UniProt P09038). In words: basic fibroblast growth factor binding to printed compounds – biochemical, small-molecule microarray, 635/667 nm fluorescence, primary screen (AID 1133). Particulars: FGF2, fluorescence 635/667, higher = more signal.
A short description of experiment [7]: JC-1 mitochondrial potential readout, lung cancer cells – cell-based, A549, JC-1 fluorescence, basal, 24 h, 100 nL, profiling panel (AID 1138).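 Further: A549 lung adenocarcinoma cells under basal conditions with no added stimulus; test concentration not given here.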 Conditions: higher = more signal.
A further experiment has as its system Lefty1. Kind of experiment: Lefty1 protein binding to printed compounds – biochemical, small-molecule microarray, 635/667 nm fluorescence, primary screen (AID 1139). Conditions: fluorescence 635/667, higher = more signal.
For experiment [8], the system named is wheat germ agglutinin (Triticum aestivum), Alexa647-labelled. Kind of experiment: Alexa647-WGA lectin binding to printed small molecules – biochemical, small-molecule microarray, 635/667 nm fluorescence, artefact control for SMM control-protein annotation, profiling panel (AID 1140).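 Further: score merges 667 nm feature emission with signal to noise over triplicate slides.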 Particulars: WGA-A647 binding, 635 nm fluorescence, higher = more signal.
Experiment [9] deals with Luciferin 4-monooxygenase (Photinus pyralis) (UniProt P08659). Kind of experiment: inhibition of purified Photinus pyralis luciferase – biochemical, luminescence, purified enzyme, 2006 set, primary screen (AID 1141).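 Further: cell-free assay with purified firefly luciferase at 100 ng per well in PBS; test concentration not given here.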 Particulars: purified firefly luciferase, SteadyGlo luminescence, 30 min; higher = more signal, called active from +8 up or from −8 down.
For experiment [10], the system named is Wnt5a (protein binding on small-molecule microarray). Kind of experiment: small molecules binding Wnt5a protein – biophysical, small-molecule microarray, 635/667 nm fluorescence, primary screen (AID 1142).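 Further: fluorescence read at 667 nm with signal to noise per printed feature.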 Conditions: 635 nm fluorescence, higher = more signal.
Experiment [11] can be described thus: ATP-based viability of Huh7 replicon cells – cell-based, CellTiter-Glo luminescence, basal, 48 h, cytotoxicity control for HCV replication inhibitor project, primary screen (AID 1143).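 Further: Huh7 hepatoma cells carrying a hepatitis C replication reporter with no stimulus; test concentration not given here.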 Conditions: higher = more signal, called active from +8 up or from −8 down.
Experiment [12] can be described thus: Pseudomonas biofilm growth suppression – PAO1 strain, BacTiter-Glo luminescence, LB-PBS, primary screen (AID 1144). Conditions: P. aeruginosa PAO1 biofilm, 12 h, higher = more signal.
The nature of experiment [13]: basal CRE-LacZ reporter activity in PC12 – cell-based, unstimulated, primary screen (AID 1145). Particulars: no forskolin, luminescence, 4.5 h, higher = more signal, called active from +8 up or from −8 down.
Experiment [14] is described as follows: forskolin-driven CRE-LacZ activity in PC12 – cell-based, CRE-LacZ reporter, forskolin-stimulated, primary screen (AID 1146).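 Further: PC12 cells with 6xCRE LacZ reporter stimulated by forskolin 10 µM; beta-galactosidase reporter signal reflecting CREB driven transcription.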 Conditions: luminescence, 4.5 h, higher = more signal, called active from +8 up or from −8 down.
Experiment [15] has as its target Streptavidin (Streptomyces avidinii) (UniProt P22629). Kind of experiment: compounds binding control protein streptavidin – biophysical, small-molecule microarray, 635/667 nm fluorescence, artefact control for SMM compound annotation, primary screen (AID 1147).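 Further: signal reflects streptavidin binding to arrayed compounds as a control protein.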 Particulars: higher = more signal.
A short description of experiment [16]: probe aInhba binding on compound microarray – biochemical, small-molecule microarray, 635/667 nm fluorescence, primary screen (AID 1148).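 Further: score merges 667nm spot fluorescence with signal-to-noise for antibody binding to printed compounds.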 Conditions: higher = more signal.
Experiment [17] has as its target Torsin-1A (Homo sapiens) (UniProt O14656). Kind of experiment: TOR1A wild-type binding on microarray – cell lysate, small-molecule microarray, lysate, 635/667 nm, primary screen (AID 1149). Conditions: COS7 hTOR1A-WT lysate, 635 nm fluorescence, higher = more signal.
The target is the same in experiment [18]. Kind of experiment: torsin A mutant lysate binding on microarrays – cell lysate, small-molecule microarray, COS7 lysate, 635/667 nm fluorescence, primary screen (AID 1150).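 Further: score pools 667 nm emission and signal to noise measuring lysate protein binding.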 Conditions: COS7 hTOR1A mutant lysate, 635 nm fluorescence, higher = more signal.
Experiment [19] concerns Sonic hedgehog protein (Shh). Kind of experiment: Sonic hedgehog microarray binding compounds – biochemical, small-molecule microarray, 635/667 nm fluorescence, primary screen (AID 1151).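 Further: Shh protein binding to compounds spotted on small-molecule microarray slides; score combines spot fluorescence intensity with signal-to-noise across triplicate slides.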 Conditions: 635 nm fluorescence, higher = more signal.

Focal adhesion kinase 1 (Homo sapiens), sequence (Q05397 whole entry, looked up): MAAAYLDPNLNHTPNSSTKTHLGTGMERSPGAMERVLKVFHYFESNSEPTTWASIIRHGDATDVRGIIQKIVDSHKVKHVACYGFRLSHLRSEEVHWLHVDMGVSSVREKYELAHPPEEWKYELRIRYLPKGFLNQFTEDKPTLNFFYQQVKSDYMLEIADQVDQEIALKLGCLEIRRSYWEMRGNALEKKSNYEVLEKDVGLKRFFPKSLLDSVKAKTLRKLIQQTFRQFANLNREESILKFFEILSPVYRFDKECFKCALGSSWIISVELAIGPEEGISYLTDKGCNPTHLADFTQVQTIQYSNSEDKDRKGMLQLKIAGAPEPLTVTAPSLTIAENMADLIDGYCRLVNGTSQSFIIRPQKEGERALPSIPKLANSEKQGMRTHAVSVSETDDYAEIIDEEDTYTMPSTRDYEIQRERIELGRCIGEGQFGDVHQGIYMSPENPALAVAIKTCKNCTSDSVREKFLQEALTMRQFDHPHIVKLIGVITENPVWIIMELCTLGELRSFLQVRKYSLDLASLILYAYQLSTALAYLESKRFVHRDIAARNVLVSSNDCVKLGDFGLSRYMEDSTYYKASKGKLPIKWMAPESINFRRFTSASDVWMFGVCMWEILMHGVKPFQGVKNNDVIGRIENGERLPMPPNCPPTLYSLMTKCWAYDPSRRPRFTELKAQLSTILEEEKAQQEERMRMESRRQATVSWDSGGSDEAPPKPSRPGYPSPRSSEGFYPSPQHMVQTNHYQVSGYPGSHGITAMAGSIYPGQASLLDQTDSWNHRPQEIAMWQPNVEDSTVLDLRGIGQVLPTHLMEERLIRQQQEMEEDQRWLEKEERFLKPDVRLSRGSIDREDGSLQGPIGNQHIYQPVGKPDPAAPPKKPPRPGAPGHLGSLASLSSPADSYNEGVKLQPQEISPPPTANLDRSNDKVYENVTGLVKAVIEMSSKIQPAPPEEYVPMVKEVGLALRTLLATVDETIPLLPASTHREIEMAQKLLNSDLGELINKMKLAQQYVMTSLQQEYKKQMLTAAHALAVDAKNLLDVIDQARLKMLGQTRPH
Fibroblast growth factor 2 (Homo sapiens), sequence (P09038 whole entry, looked up): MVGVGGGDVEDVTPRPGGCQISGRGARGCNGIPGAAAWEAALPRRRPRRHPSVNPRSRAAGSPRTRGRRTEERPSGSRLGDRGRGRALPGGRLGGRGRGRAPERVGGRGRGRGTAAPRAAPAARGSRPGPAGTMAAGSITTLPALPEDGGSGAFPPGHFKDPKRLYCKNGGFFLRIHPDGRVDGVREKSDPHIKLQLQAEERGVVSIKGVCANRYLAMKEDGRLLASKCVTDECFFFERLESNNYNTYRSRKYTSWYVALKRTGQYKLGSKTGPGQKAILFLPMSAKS
Torsin-1A (Homo sapiens), sequence (O14656 whole entry, looked up): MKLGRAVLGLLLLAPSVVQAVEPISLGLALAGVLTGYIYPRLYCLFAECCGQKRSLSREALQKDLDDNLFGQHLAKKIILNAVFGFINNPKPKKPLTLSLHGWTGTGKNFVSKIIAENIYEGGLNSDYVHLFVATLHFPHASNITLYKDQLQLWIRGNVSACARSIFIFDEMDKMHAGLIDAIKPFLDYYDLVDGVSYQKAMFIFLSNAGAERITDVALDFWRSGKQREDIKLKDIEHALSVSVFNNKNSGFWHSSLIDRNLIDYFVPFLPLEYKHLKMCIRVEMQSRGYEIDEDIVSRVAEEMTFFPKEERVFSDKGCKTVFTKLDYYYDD
Follistatin (Homo sapiens), sequence (P19883 whole entry, looked up): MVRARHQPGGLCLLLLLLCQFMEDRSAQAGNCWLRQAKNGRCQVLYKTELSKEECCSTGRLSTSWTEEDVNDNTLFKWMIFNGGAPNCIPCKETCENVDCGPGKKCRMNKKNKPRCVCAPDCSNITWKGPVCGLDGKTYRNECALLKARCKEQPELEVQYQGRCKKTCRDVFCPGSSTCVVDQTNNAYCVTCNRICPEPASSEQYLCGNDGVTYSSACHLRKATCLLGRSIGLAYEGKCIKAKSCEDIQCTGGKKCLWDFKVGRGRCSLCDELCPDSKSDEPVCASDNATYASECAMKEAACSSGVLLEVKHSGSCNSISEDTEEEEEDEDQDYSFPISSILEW
Streptavidin (Streptomyces avidinii), sequence (P22629 whole entry, looked up): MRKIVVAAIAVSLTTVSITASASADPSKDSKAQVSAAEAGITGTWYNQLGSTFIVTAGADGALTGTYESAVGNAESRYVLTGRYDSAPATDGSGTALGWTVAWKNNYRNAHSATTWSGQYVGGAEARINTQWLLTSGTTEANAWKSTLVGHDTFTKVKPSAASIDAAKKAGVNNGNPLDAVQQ
Luciferin 4-monooxygenase (Photinus pyralis), sequence (P08659 whole entry, looked up): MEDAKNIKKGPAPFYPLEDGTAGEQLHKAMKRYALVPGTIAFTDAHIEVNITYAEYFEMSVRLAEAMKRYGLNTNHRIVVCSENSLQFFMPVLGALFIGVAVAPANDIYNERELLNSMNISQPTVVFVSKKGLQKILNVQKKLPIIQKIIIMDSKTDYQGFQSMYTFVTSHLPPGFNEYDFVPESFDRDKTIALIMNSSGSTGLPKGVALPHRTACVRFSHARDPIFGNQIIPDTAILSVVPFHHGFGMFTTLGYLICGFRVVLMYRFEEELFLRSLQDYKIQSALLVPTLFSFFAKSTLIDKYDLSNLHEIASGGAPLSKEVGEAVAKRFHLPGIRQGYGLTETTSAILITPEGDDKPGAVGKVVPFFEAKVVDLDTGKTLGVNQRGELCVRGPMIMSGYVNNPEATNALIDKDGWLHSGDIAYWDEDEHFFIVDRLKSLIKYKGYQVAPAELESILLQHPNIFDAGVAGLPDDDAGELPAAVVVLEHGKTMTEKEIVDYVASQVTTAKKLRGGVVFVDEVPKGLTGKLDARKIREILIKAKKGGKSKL

For `COC(=O)C1=CC(CCCO)=CC(C2CC2)N(Cc2sc3ccccc3c2Cl)C=C1C(=O)OC` (stereo not given), the composite z-score in experiment [1] was found to be 3.11; in experiment [2], 1.25; in experiment [3], 1.31; in [4], 1.04; in experiment [5] it was 0.939; in experiment [6], 0.0634. The composite z-score with Lefty1 turned out to be 0.222; in experiment [8] it was 0.728; in experiment [10] it was 0.351; in experiment [15], 2.17; in experiment [16], 0.19; in the experiment with Torsin-1A (Homo sapiens) [17], 0.688. Also, the composite z-score is 0.806 in the experiment with Torsin-1A (Homo sapiens) [18] and -0.112 in experiment [19]. Also, the z-score in experiment [7] was 1.14; in experiment [9] it was -0.96 (inactive); in [11], -3.83 (inactive); in experiment [12], 0.989 (inactive); in [13] it was -0.464 (inactive); in experiment [14] it was 0.106 (inactive).

Regarding `COc1c(C)cc(-c2cc3c(c(-c4ccc(Oc5ccccc5)cc4)n2)[Si](C(C)C)(C(C)C)OC3)cc1C`, the composite z-score was -0.271 in experiment [1]; -0.582 in experiment [2]; -0.0939 in experiment [3]; -0.551 in experiment [4]; -0.228 in experiment [5]; 0.515 in experiment [6]. Also, the composite z-score in the experiment on Lefty1 was 0.38; in experiment [8] it was -0.0472; in [10], 0.285; in [15], -0.246; in [16] it was 0.127; with Torsin-1A (Homo sapiens) [17], -0.238. Also, the composite z-score with Torsin-1A (Homo sapiens) [18] is 0.164; in experiment [19] it was 0.205. Also, the z-score is 0.577 in [7]; 0.279 (inactive) in experiment [9]; -0.0304 (inactive) in experiment [11]; 0.0144 (inactive) in [12]; 0.148 (inactive) in [13]; 0.151 (inactive) in experiment [14].

Consider `O=C1OCCC=C[C@H]2OC34C=CCN(Cc5ccccc5)C(=O)[C@H]3N(CCCCCO)C(=O)[C@@H]4C12` (stereo not given in full), for which the composite z-score in experiment [1] is 0.206; in experiment [2] it was 0.702; in [3], 1.95; in experiment [4] it was -1.44; in experiment [5] it was -0.618; in experiment [6] it was -1.16. The composite z-score in the experiment with Lefty1 is 0.475; in experiment [8], 0.809; in [10], -0.733; in experiment [15] it was -0.636; in [16], -0.128; with Torsin-1A (Homo sapiens) [17], 2.82. Moreover, the composite z-score in the experiment with Torsin-1A (Homo sapiens) [18] is 2.07; in experiment [19], -0.211. Moreover, the z-score in experiment [7] was 0.758; in [9], 0.0657 (inactive); in [11] it was 0.409 (inactive); in experiment [12], -1.86 (inactive); in experiment [13], -0.216 (inactive); in [14], -0.732 (inactive).

As to `O=C1OCCC=C[C@H]2OC34C=CCN(c5ccc6ccccc6c5)C(=O)[C@H]3N(CCCCCO)C(=O)[C@@H]4C12` (stereo not given in full), the composite z-score in experiment [1] is 0.565; in experiment [2], 0.312; in experiment [3], 0.602; in experiment [4], 0.737; in [5], -0.626; in [6] it was -0.329. The composite z-score with Lefty1 was -0.332; in experiment [8] it was 1.28; in experiment [10] it was -0.288; in experiment [15], 0.136; in experiment [16], -0.0471; with Torsin-1A (Homo sapiens) [17], 0.592. Also, the composite z-score is 1.8 in the experiment with Torsin-1A (Homo sapiens) [18] and 0.157 in experiment [19]. Further, the z-score is 2.3 in experiment [7]; -1.1 (inactive) in [9]; 0.0855 (inactive) in [11]; -1.17 (inactive) in experiment [12]; 0.0645 (inactive) in experiment [13]; -0.206 (inactive) in [14].

These data come from PubChem BioAssay.
